This is an account of results in paper PMC3218832.

Among the targets are RELARELA (p65 homodimer) (Homo sapiens, UniProt Q04206 1-307); p50p50 homodimer (Homo sapiens, UniProt P19838 7-356); RELB subunit;p50 subunit (Homo sapiens;Homo sapiens, UniProt Q01201;P19838 120-401;7-356).
Common to all, as to experiment: protein binding microarray; high values mean tight binding
Holding throughout (conditions): dsDNA, one strand shown

Another test concerns the target T1, p52p52 homodimer (Homo sapiens, UniProt Q00653 4-332).
T1 sequence: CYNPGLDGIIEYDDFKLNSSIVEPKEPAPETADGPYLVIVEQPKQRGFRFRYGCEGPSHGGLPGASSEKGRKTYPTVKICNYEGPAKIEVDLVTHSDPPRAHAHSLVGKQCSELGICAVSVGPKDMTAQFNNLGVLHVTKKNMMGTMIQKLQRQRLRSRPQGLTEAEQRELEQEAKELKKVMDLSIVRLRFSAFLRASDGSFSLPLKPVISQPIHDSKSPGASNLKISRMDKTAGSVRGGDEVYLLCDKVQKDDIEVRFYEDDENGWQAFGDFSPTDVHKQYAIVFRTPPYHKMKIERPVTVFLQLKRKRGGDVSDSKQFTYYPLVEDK

The target in test [1] is RELA (p65) subunit of heterodimer;p50 subunit (Homo sapiens;Homo sapiens, UniProt Q04206;P19838 1-307;7-356).
Sequence of RELA (p65) subunit of heterodimer;p50 subunit (Q04206 1-307, chain 1 of 2): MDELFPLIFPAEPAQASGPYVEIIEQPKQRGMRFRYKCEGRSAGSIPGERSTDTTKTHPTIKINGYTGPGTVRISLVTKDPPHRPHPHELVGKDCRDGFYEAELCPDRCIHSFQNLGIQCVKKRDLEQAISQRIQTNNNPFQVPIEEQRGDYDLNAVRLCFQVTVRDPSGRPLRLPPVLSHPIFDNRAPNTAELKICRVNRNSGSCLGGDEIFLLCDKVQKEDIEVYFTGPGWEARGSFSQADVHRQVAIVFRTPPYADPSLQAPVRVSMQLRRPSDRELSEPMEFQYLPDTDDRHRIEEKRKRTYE
Sequence of RELA (p65) subunit of heterodimer;p50 subunit (P19838 7-356, chain 2 of 2): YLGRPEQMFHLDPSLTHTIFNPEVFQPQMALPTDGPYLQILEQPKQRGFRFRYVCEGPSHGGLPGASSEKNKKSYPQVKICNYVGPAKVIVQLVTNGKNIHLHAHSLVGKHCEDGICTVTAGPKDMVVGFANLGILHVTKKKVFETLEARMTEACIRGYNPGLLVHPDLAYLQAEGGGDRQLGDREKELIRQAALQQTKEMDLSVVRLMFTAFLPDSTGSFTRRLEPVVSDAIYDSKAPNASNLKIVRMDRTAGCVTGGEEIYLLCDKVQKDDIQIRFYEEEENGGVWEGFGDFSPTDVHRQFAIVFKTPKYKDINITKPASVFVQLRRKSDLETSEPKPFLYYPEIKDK
In test [2] the target is RELA (p65) subunit of heterodimer;p52 subunit (Homo sapiens;Homo sapiens, UniProt Q04206;Q00653 1-307;4-332).
A further test addresses T2, RELB subunit;p52 subunit (Homo sapiens;Homo sapiens, UniProt Q01201;Q00653 120-401;4-332).
T2 sequence 1: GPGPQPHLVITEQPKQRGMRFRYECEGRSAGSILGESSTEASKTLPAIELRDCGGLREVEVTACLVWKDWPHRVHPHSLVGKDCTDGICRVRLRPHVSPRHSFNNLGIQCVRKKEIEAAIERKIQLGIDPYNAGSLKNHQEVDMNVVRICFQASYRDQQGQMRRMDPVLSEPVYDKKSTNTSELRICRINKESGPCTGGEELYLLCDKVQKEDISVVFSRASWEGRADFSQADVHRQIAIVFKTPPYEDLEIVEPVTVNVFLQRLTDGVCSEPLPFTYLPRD
T2 sequence 2: T1 sequence

Test [3] concerns the target C-Rel subunit;p50 subunit (Homo sapiens;Homo sapiens, UniProt Q04864;P19838 1-285;7-356).
Test [4] deals with T3, C-Rel subunit;p52 subunit (Homo sapiens;Homo sapiens, UniProt Q04864;Q00653 1-285;4-332).
T3 sequence 1: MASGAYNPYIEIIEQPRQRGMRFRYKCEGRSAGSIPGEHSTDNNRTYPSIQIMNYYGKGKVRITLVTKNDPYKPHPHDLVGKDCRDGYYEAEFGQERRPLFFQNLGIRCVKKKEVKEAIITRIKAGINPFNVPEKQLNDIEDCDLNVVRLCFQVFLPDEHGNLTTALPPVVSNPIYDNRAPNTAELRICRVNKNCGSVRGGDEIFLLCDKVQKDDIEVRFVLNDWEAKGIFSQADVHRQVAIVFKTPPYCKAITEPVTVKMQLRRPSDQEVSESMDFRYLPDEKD
T3 sequence 2: T1 sequence

Sequence of p50p50 homodimer (P19838 7-356): as the sequence (P19838 7-356, chain 2 of 2) above
Sequence of RELARELA (p65 homodimer) (Q04206 1-307): as the sequence (Q04206 1-307, chain 1 of 2) above

Regarding CAGGGGTTCCT, the binding signal in the test with RELARELA (p65 homodimer) was -0.143 z-score; in the test with p50p50 homodimer, 0.529 z-score; in the test with p52p52 homodimer it was 0.77 z-score; in test [1] it was -0.0941 z-score; in test [2], 0.55 z-score; with RELB subunit;p50 subunit it was -0.0145 z-score. The results for the binding signal (in the test with RELB subunit;p52 subunit; in test [3]; in test [4]) were 0.388 z-score, -0.324 z-score and 0.485 z-score, respectively.
For the sequence AGGAATGCCCT, the binding signal was 1.19 z-score with RELARELA (p65 homodimer); -0.455 z-score with p50p50 homodimer; -0.376 z-score with p52p52 homodimer; -0.147 z-score in test [1]; -0.196 z-score in test [2]; -0.674 z-score with RELB subunit;p50 subunit. For the same sequence, the binding signal with RELB subunit;p52 subunit is -0.494 z-score; in test [3] it was -0.208 z-score; in test [4], 0.0938 z-score.
As for GAAGTTATCCC, the binding signal in the test with RELARELA (p65 homodimer) was -0.0836 z-score; in the test with p50p50 homodimer, -0.295 z-score; with p52p52 homodimer, -0.152 z-score; in test [1], -0.31 z-score; in [2], -0.235 z-score; in the test with RELB subunit;p50 subunit, -0.113 z-score. Moreover, the binding signal with RELB subunit;p52 subunit is -0.152 z-score; in test [3], -0.126 z-score; in [4] it was -0.251 z-score.
Take GGGGTACTCCT: the binding signal with RELARELA (p65 homodimer) was found to be 0.917 z-score; in the test with p50p50 homodimer, 0.595 z-score; with p52p52 homodimer it was 0.756 z-score; in test [1], 0.47 z-score; in test [2], 0.851 z-score; in the test with RELB subunit;p50 subunit it was 0.471 z-score. Also, the binding signal in the test with RELB subunit;p52 subunit is 0.712 z-score; in test [3], 0.395 z-score; in test [4], 0.674 z-score.
Consider AAATTTTTCCC, for which the binding signal worked out at 3.12 z-score with RELARELA (p65 homodimer); 1.2 z-score in the test with p50p50 homodimer; 1.17 z-score with p52p52 homodimer; 1.78 z-score in test [1]; 1.37 z-score in [2]; 1.03 z-score with RELB subunit;p50 subunit. Besides, the binding signal with RELB subunit;p52 subunit turned out to be 1.38 z-score; in test [3], 1.97 z-score; in test [4], 1.31 z-score.
Take GAAGTTGTCCT: the binding signal with RELARELA (p65 homodimer) was -0.136 z-score; with p50p50 homodimer, -1.05 z-score; with p52p52 homodimer, -0.601 z-score; in test [1], -0.859 z-score; in [2], -0.716 z-score; in the test with RELB subunit;p50 subunit it was -0.826 z-score. Besides, the binding signal was -0.62 z-score with RELB subunit;p52 subunit, -0.931 z-score in [3] and -0.642 z-score in test [4].
For GAGGAGCTCCT, the binding signal is -0.566 z-score with RELARELA (p65 homodimer); -1.81 z-score in the test with p50p50 homodimer; -0.78 z-score with p52p52 homodimer; -1.13 z-score in [1]; -0.927 z-score in [2]; -1.05 z-score in the test with RELB subunit;p50 subunit. The binding signal was -1.06 z-score with RELB subunit;p52 subunit, -1.73 z-score in [3] and -0.927 z-score in [4].
AGAGATGCCCT: the binding signal with RELARELA (p65 homodimer) is -0.748 z-score; with p50p50 homodimer, -1.63 z-score; with p52p52 homodimer it was -0.655 z-score; in test [1], -0.706 z-score; in [2] it was -0.889 z-score; with RELB subunit;p50 subunit it was -1.04 z-score. In addition, the results for the binding signal (in the test with RELB subunit;p52 subunit; in test [3]; in test [4]) were -0.94 z-score, -0.882 z-score and -0.704 z-score, respectively.
With GAGGAGCCCCC, the binding signal with RELARELA (p65 homodimer) was -0.939 z-score; in the test with p50p50 homodimer, 1.04 z-score; with p52p52 homodimer, 0.368 z-score; in test [1], 0.44 z-score; in test [2], 0.25 z-score; with RELB subunit;p50 subunit it was 0.656 z-score. Besides, the binding signal in the test with RELB subunit;p52 subunit is 0.61 z-score; in test [3], 0.625 z-score; in [4], 0.222 z-score.
In the case of CAAAGCCTCCC, the binding signal in the test with RELARELA (p65 homodimer) was -0.873 z-score; in the test with p50p50 homodimer it was -0.992 z-score; with p52p52 homodimer it was -0.631 z-score; in test [1], -0.874 z-score; in test [2] it was -0.823 z-score; with RELB subunit;p50 subunit, -0.859 z-score. Further, the binding signal with RELB subunit;p52 subunit was -0.707 z-score; in test [3], -1.19 z-score; in [4] it was -0.839 z-score.
Regarding CAAAGTCCCCT, the binding signal with RELARELA (p65 homodimer) was 0.169 z-score; with p50p50 homodimer it was 1.47 z-score; in the test with p52p52 homodimer it was 1.68 z-score; in test [1] it was 1.79 z-score; in test [2] it was 1.67 z-score; with RELB subunit;p50 subunit, 2.07 z-score. The binding signal with RELB subunit;p52 subunit was 1.96 z-score; in [3], 1.43 z-score; in test [4] it was 1.57 z-score.
Consider GAAGGAGTCCT, for which the binding signal in the test with RELARELA (p65 homodimer) was -0.288 z-score; in the test with p50p50 homodimer, -1.55 z-score; with p52p52 homodimer, -0.648 z-score; in [1], -0.892 z-score; in test [2], -0.934 z-score; with RELB subunit;p50 subunit it was -0.985 z-score. For the same sequence, the values for the binding signal (in the test with RELB subunit;p52 subunit; in test [3]; in test [4]) were -0.808 z-score, -1.08 z-score and -0.746 z-score, respectively.
For the sequence CAATGTGTCCT, the binding signal with RELARELA (p65 homodimer) is 0.249 z-score; with p50p50 homodimer, -1.04 z-score; with p52p52 homodimer, -0.284 z-score; in test [1], -0.926 z-score; in test [2], -0.828 z-score; with RELB subunit;p50 subunit, -0.731 z-score. For the same sequence, the results for the binding signal (with RELB subunit;p52 subunit; in [3]; in [4]) were -0.475 z-score, -0.887 z-score and -0.764 z-score, respectively.
GGAAGGGCCCC: the binding signal is -0.533 z-score with RELARELA (p65 homodimer); -0.314 z-score in the test with p50p50 homodimer; -0.0891 z-score in the test with p52p52 homodimer; 0.16 z-score in test [1]; 0.159 z-score in test [2]; -0.313 z-score with RELB subunit;p50 subunit. For the same sequence, the binding signal is -0.107 z-score in the test with RELB subunit;p52 subunit, -0.00222 z-score in test [3] and 0.327 z-score in test [4].
As for GGGGTTGTCCC, the binding signal in the test with RELARELA (p65 homodimer) was determined as 2.19 z-score; with p50p50 homodimer, 0.663 z-score; with p52p52 homodimer it was 2.99 z-score; in test [1] it was 1.73 z-score; in [2] it was 2.67 z-score; with RELB subunit;p50 subunit, 2.02 z-score. Moreover, the binding signal with RELB subunit;p52 subunit turned out to be 1.88 z-score; in test [3], 1.31 z-score; in [4], 2.32 z-score.
